A selection: hits, their analogues and other compounds. The true share with any hit is near 2.6%.
OPRK1 antag MB = OPRK1 (human) antagonism, Maybridge screen; hit rate 0.4% among 16,000; OPRK1 cells, antagonist mode, fluorescence readout; AID 652031; inhibition, % at 9 µM; in the data active = inhibition above about 50%
rat GALR2 ag = activates the rat galanin receptor 2 | O08726 | cell-based GALR2 agonist screen | activation, % at 10 µM | hit rate 0.5% among 16,000 | AID 833; in the data active = activation above about 15%
TLR4-MyD88 inh = blocks binding of human TLR4 to MyD88; O00206; Cell-based TLR4-MyD88 binding inhibition assay; inhibition, % at 10 µM; hit rate 0.06% among 16,000; AID 811; in the data active = inhibition above about 45%
Target sequence (O00206 whole entry, looked up): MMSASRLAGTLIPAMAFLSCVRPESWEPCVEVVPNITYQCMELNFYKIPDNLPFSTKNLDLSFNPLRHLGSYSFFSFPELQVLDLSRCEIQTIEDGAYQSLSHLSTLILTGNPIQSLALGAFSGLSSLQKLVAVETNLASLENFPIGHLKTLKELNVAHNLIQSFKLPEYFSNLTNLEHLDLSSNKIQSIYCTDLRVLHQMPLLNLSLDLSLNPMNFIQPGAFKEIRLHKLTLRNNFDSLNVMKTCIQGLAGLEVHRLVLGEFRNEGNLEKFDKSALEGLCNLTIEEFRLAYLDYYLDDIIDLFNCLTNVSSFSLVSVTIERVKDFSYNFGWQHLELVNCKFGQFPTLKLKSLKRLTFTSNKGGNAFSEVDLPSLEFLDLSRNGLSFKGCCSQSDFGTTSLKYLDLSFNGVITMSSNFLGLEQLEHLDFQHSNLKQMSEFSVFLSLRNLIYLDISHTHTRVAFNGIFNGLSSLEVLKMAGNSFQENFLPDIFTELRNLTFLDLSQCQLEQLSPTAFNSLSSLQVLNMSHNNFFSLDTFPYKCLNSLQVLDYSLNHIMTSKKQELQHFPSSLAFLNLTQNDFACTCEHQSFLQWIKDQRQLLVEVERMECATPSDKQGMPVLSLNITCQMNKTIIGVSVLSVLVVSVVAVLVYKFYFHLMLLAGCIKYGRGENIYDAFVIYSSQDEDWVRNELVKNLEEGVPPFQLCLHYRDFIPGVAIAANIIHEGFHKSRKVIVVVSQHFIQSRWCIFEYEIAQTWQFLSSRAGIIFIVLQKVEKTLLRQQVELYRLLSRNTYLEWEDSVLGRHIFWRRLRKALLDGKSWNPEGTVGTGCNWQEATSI
S1P1 ag = activates the human S1P1 receptor | P21453 | S1P1 agonist cell-based reporter assay | activation, % at 4.5 µM | hit rate 1.5% among 16,000 | AID 1044; in the data active = activation above about 80%
* hit, by the source's call.

Results for CN(C)CC#Cc1cncc(C#N)c1 ?
OPRK1 antag MB: 5; rat GALR2 ag: -7; TLR4-MyD88 inh: 5; S1P1 ag: 5

Results for CCOC(=O)/C(=N\O)C1=CSC2=NNC(C)(C)N12 ?
OPRK1 antag MB: 25; rat GALR2 ag: -1; TLR4-MyD88 inh: 6; S1P1 ag: 94*

How did CCOC(=O)c1sc(-c2sccc2CSc2ccc(Cl)cc2)nc1C do in these assays?
OPRK1 antag MB: 1; rat GALR2 ag: -6; TLR4-MyD88 inh: 2; S1P1 ag: -3

How did N#C/C(=C\c1ccco1)C(=O)c1cccc(C(F)(F)F)c1 do in these assays?
OPRK1 antag MB: 27; rat GALR2 ag: -5; TLR4-MyD88 inh: 1; S1P1 ag: 21

What do the screens show for `COc1ccc(/C(C)=N/O)cc1CN1CCCC1`?
OPRK1 antag MB: 8; rat GALR2 ag: -7; TLR4-MyD88 inh: 1; S1P1 ag: -5

How did C/C(=N\N=C(/N)SCc1cc(F)cc2c1OCOC2)c1ccc(C)nc1 do in these assays?
OPRK1 antag MB: -5; rat GALR2 ag: -6; TLR4-MyD88 inh: -4; S1P1 ag: 90*

What do the screens show for `S=C(NNc1c(Cl)cncc1Cl)Nc1ccc(Cl)cc1Cl`?
OPRK1 antag MB: 62*; rat GALR2 ag: -10; TLR4-MyD88 inh: -6; S1P1 ag: 119*

How did N#CCCNc1ccc(N=Nc2ccc(Cl)cc2)cc1 do in these assays?
OPRK1 antag MB: 23; rat GALR2 ag: 2; TLR4-MyD88 inh: 14; S1P1 ag: 104*

What do the screens show for `O=[N+]([O-])/C=C/c1c2ccccc2cc2ccccc12`?
OPRK1 antag MB: 72*; rat GALR2 ag: -9; TLR4-MyD88 inh: -20; S1P1 ag: 24

How did O=S(=O)(c1ccc(-c2noc(-c3ccccc3)n2)cc1)N1CCOCC1 do in these assays?
OPRK1 antag MB: 29; rat GALR2 ag: -2; S1P1 ag: -20

What do the screens show for `CC(ONC(=O)c1cc(C(F)(F)F)cc(C(F)(F)F)c1)C(=O)Nc1ccc(Cl)cc1` (stereo not drawn)?
OPRK1 antag MB: 12; rat GALR2 ag: -8; TLR4-MyD88 inh: -3; S1P1 ag: 110*

What do the screens show for `Cc1cc(S(=O)(=O)Cc2ccc(NC(=O)C(Cl)(Cl)Cl)cc2)c(C)cc1Cl`?
OPRK1 antag MB: -17; rat GALR2 ag: 16*; TLR4-MyD88 inh: -4; S1P1 ag: 5

How did O=C(NNC(=S)Nc1cccc(C(F)(F)F)c1)c1sc2ccccc2c1Cl do in these assays?
OPRK1 antag MB: -1; rat GALR2 ag: -1; TLR4-MyD88 inh: -1; S1P1 ag: 96*

What do the screens show for `COc1ccc(OC)c(/C=C(\C#N)C(N)=O)c1`?
OPRK1 antag MB: -9; rat GALR2 ag: -5; TLR4-MyD88 inh: 12; S1P1 ag: 92*

How did Cc1ccc(NC(=O)c2c(C)noc2C)cc1NS(C)(=O)=O do in these assays?
OPRK1 antag MB: -6; rat GALR2 ag: -6; TLR4-MyD88 inh: -6; S1P1 ag: -6

Results for S=C(NCc1ccco1)N/N=C/c1ccc(Cl)c(Cl)c1 ?
OPRK1 antag MB: -6; rat GALR2 ag: 0; TLR4-MyD88 inh: 1; S1P1 ag: -21

How did NS(=O)(=O)/C=C/c1ccccc1 do in these assays?
OPRK1 antag MB: 15; rat GALR2 ag: -8; TLR4-MyD88 inh: -1; S1P1 ag: 8

What do the screens show for `N#CC(CO)Cc1cc([N+](=O)[O-])ccc1N1CCCCC1` (stereo not drawn)?
OPRK1 antag MB: -16; rat GALR2 ag: -7; TLR4-MyD88 inh: 1; S1P1 ag: 95*

How did O=C(Nc1ccc([N+](=O)[O-])cc1)Nc1csc(-c2cccnc2)n1 do in these assays?
OPRK1 antag MB: 52*; rat GALR2 ag: 0; TLR4-MyD88 inh: 9; S1P1 ag: 11

Results for O=c1ccc(-c2ccncc2)n[nH]1 ?
OPRK1 antag MB: -4; rat GALR2 ag: 23*; TLR4-MyD88 inh: -3; S1P1 ag: -9

What do the screens show for `Cc1cc(N)n(-c2cc(C)c3c(C)nn(C)c3n2)n1`?
OPRK1 antag MB: 1; rat GALR2 ag: -4; TLR4-MyD88 inh: 1; S1P1 ag: -32

What do the screens show for `N#C/C(=C\c1cc(C#Cc2ccccc2)cs1)C(=O)c1ccco1`?
OPRK1 antag MB: -2; rat GALR2 ag: 5; TLR4-MyD88 inh: 1; S1P1 ag: -6

What do the screens show for `O=C(/C(=C\c1ccccc1)n1ccnc1)c1ccccc1OCc1ccccc1`?
OPRK1 antag MB: -10; rat GALR2 ag: -9; TLR4-MyD88 inh: -1; S1P1 ag: 121*

What do the screens show for `Cc1cc(NS(=O)(=O)c2ccc(C(F)(F)F)cc2Cl)no1`?
OPRK1 antag MB: 11; rat GALR2 ag: -1; TLR4-MyD88 inh: 1; S1P1 ag: -15

Results for Nc1nc(-c2ccc3c(c2)CCC3)cc(C(F)(F)F)n1 ?
OPRK1 antag MB: 9; rat GALR2 ag: -6; TLR4-MyD88 inh: -2; S1P1 ag: 83*

What do the screens show for `Cc1ccccc1/C(N)=N/OC(=O)c1ccc(C(C)(C)C)s1`?
OPRK1 antag MB: 11; rat GALR2 ag: -2; TLR4-MyD88 inh: 3; S1P1 ag: 103*

What do the screens show for `Cc1ccc(Nc2ccnc3cc(Cl)ccc23)cc1F`?
OPRK1 antag MB: 36; rat GALR2 ag: -4; TLR4-MyD88 inh: -5; S1P1 ag: -10

Results for Clc1ccc(-c2csc(-c3ccsc3)n2)s1 ?
OPRK1 antag MB: 7; rat GALR2 ag: -11; TLR4-MyD88 inh: -10; S1P1 ag: 6

Results for CSc1nccc(-c2ccc(S(=O)(=O)Nc3cc(C(F)(F)F)cc(C(F)(F)F)c3)s2)n1 ?
OPRK1 antag MB: 15; rat GALR2 ag: -5; TLR4-MyD88 inh: -7; S1P1 ag: 88*

How did Cc1ccc(C)n1-c1ccc(C(=O)NNS(=O)(=O)c2cccc(C(F)(F)F)c2)cc1 do in these assays?
OPRK1 antag MB: -6; rat GALR2 ag: -1; TLR4-MyD88 inh: -4; S1P1 ag: -4

How did CCSC(SCC)[C@@H](O)[C@H](O)[C@H](O)[C@@H](O)CO do in these assays?
OPRK1 antag MB: -2; rat GALR2 ag: -4; TLR4-MyD88 inh: 4; S1P1 ag: 7

How did O=C(NCCCN1CCN(Cc2ccccc2)CC1)c1cccs1 do in these assays?
OPRK1 antag MB: 16; rat GALR2 ag: -7; TLR4-MyD88 inh: 2; S1P1 ag: -7

How did CC(=O)Nc1onc(C)c1-c1nc(-c2ccc(Cl)cc2Cl)cs1 do in these assays?
OPRK1 antag MB: 50*; rat GALR2 ag: -6; TLR4-MyD88 inh: 6; S1P1 ag: -4

How did O=C(Nc1nnc(C(F)(F)F)s1)c1ccccc1 do in these assays?
OPRK1 antag MB: 7; rat GALR2 ag: -6; TLR4-MyD88 inh: -1; S1P1 ag: 9

How did CC(=O)c1ccccc1OCC(=O)O do in these assays?
OPRK1 antag MB: -3; rat GALR2 ag: -1; TLR4-MyD88 inh: -8; S1P1 ag: -25

How did O=C1CNC(=S)N1Cc1cccs1 do in these assays?
OPRK1 antag MB: 11; rat GALR2 ag: -3; TLR4-MyD88 inh: 13; S1P1 ag: 98*

How did Cn1nc(C(C)(C)C)cc1C(=O)O/N=C(\N)c1ccccc1 do in these assays?
OPRK1 antag MB: 9; rat GALR2 ag: -1; TLR4-MyD88 inh: -13; S1P1 ag: 72

Results for O=C(c1ccco1)n1ccc(-c2cccs2)n1 ?
OPRK1 antag MB: 5; rat GALR2 ag: -5; TLR4-MyD88 inh: -9; S1P1 ag: -3

Results for Cc1ccc(S(=O)(=O)NC(=O)N(C)CCc2ccccn2)cc1 ?
OPRK1 antag MB: 12; rat GALR2 ag: -6; TLR4-MyD88 inh: 5; S1P1 ag: 4
